Source: PubChem BioAssay AID624048 (National Center for Advancing Translational Sciences (NCATS), 2012)
Records with an inconclusive call do not appear. Active and inactive are the calls of the source. Calls come from the whole dose curve; as a rule, active = well fitted inhibition curve with a large enough effect; inconclusive = small, poorly fitted or top-dose-only effect; inactive = no such curve, though single readings can be large or run the other way.

The molecules below were run against Dual specificity protein kinase CLK2 (Homo sapiens) (UniProt P49760) (assay: Reaction Biology data for inhibitors of CLK2: Probe SAR). Conditions: Reaction Biology CLK2 kinase assay, 10 uM ATP; series mostly up to 10 µM; activity change, negative = inhibition: at the top concentration.
From the text: Alternative splicing of pre-mRNAs plays a major role in the regulation of eukaryotic gene expression. Alternative splicing is now thought to be one of the primary reasons for the complexity of higher organisms leading to an average of three protein isoforms per gene. Aberrant splicing can lead to a number of diseases and is known to play a role in rare genetic diseases such as progeria syndrome. Hutchinson-Gilford Progeria Syndrome (HGPS) is a pediatric premature aging disease caused by a spontaneous mutation in the lamin A/C (LMNA) gene due to a single point mutation in the lamin A gene effecting 1 in 4 million people. To identify both specific splicing modulators of the lamin A gene as well as general splicing modulators, a cell-based HTS assay was developed using a minigene reporter system (AIDs, 1459 & 1487). […] This AID summarizes the characterization of lead compounds in Clk2. NIH Molecular Libraries Probe Production Centers Network [MLPCN] NIH Chemical Genomics Center [NCGC] MLPCN Grant: MH084827 Assay Submitter (PI): Tom Misteli
Compound IC50s were determined at Reaction Biology (http://www.reactionbiology.com) with ten concentration points starting at 10 uM in the assay using a 3-fold dilution series. The control compound staurosporine was also tested in the 10-dose IC50 mode with the same 3-fold serial dilution, again starting at 10 uM. All kinase reactions were performed using 10 uM ATP in the assay. 100% activity was taken from kinase reactions with DMSO alone (the vehicle used for compound stock solutions).

Chain of Dual specificity protein kinase CLK2 (Homo sapiens) (P49760 whole entry, looked up, canonical isoform): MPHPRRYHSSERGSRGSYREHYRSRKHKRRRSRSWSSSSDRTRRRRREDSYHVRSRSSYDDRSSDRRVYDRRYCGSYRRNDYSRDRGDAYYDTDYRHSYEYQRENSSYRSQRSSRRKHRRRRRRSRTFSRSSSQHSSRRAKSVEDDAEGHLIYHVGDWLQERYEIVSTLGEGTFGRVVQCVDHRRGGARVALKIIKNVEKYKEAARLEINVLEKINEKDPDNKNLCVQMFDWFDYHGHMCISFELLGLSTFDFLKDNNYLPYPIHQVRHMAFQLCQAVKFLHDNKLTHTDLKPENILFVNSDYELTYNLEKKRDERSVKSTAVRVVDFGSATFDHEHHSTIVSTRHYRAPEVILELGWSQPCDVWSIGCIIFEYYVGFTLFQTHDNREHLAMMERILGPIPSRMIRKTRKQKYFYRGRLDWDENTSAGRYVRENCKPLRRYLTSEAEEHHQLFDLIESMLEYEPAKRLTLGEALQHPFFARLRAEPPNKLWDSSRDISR

Potency, active:
FC(F)(F)c1cccc(Nc2nccc(-c3ccc4c(c3)OCO4)n2)c1 52.1 nM
Clc1ccc(CNc2nccc(-c3ccc4[nH]ncc4c3)n2)cc1Cl 190 nM
Brc1ccc(CNc2nccc(-c3ccc4c(c3)OCO4)n2)cc1Br 29.6 nM
Clc1cc(Cl)cc(CNc2ncncc2-c2ccc3c(c2)OCO3)c1 231 nM
c1cncc(CNc2ccnc(-c3ccc4cn[nH]c4c3)n2)c1 1900 nM
Clc1ccc(CNc2nccc(-c3ccc4cn[nH]c4c3)n2)cc1Cl 429 nM
Clc1ccc(CNc2nccc(-c3ccc4c(c3)OCCO4)n2)cc1Cl 39.1 nM
c1cncc(CNc2nccc(-c3ccc4[nH]ncc4c3)n2)c1 462 nM
Cc1c(-c2ccnc(NCc3ccc(Cl)cc3)n2)sc(=O)n1C 700 nM
c1cncc(CNc2ccnc(-c3ccc4[nH]ncc4c3)n2)c1 665 nM
Cc1nc(CN(C)c2ncnc3ccc(-c4ccc5c(c4)OCO5)cc23)cs1 44.8 nM
Cc1nc(CNc2ncnc3ccc(-c4ccc5c(c4)OCO5)cc23)cs1 187 nM
Cc1c(-c2ccnc(NCc3cccnc3)n2)sc(=O)n1C 576 nM
c1cncc(CNc2nccc(-c3ccc4c(c3)OCO4)n2)c1 59.8 nM
Clc1ccc(CNc2nccc(-c3ccc4c(c3)OCO4)n2)cc1Cl 20.4 nM
Clc1ccc(CNc2ncncc2-c2ccc3c(c2)OCO3)cc1Cl 1560 nM
c1cc(-c2ccc3c(c2)OCO3)nc(Nc2ccc3c(c2)OCO3)n1 259 nM
Cc1nc(CN(C)c2ncnc3ccc(-c4ccc5[nH]ncc5c4)cc23)cs1 160 nM
O=[N+]([O-])c1cc(Nc2nccc(-c3ccc4c(c3)OCO4)n2)cc(C(F)(F)F)c1 39.8 nM
Brc1cc(Br)cc(CNc2nccc(-c3ccc4c(c3)OCO4)n2)c1 41.4 nM
COc1ccc(-c2ccnc(NCc3ccc(Cl)cc3)n2)cc1 1090 nM
FC(F)(F)c1cc(Br)cc(Nc2nccc(-c3ccc4c(c3)OCO4)n2)c1 344 nM
Clc1cc(Cl)cc(CNc2nccc(-c3ccc4c(c3)OCO4)n2)c1 23.4 nM
COc1ccc(-c2ccnc(NCc3ccc(Cl)c(Cl)c3)n2)cc1 409 nM
c1nc(NCC2CCCO2)c2cc(-c3ccc4c(c3)OCO4)ccc2n1 (stereo unspecified) 358 nM

Activity change, negative = inhibition, inactive:
COc1ccc(-c2ccnc(NCc3ccc(Cl)c(Cl)c3)n2)cc1OC -20.3%
c1cncc(CNc2ncncc2-c2ccc3c(c2)OCO3)c1 -42.4%
Clc1ccc(CNc2ccnc(-c3ccc4c(c3)OCO4)n2)cc1Cl -27.8%
COc1cccc(-c2ccnc(NCc3ccc(Cl)c(Cl)c3)n2)c1 -45.2%
COc1cccc(-c2ccnc(NCc3ccc(Cl)cc3)n2)c1 -39.2%
Clc1ccc(Nc2nccc(-c3ccc4c(c3)OCO4)n2)cc1 -45%
